Consider 21 molecules from PubChem BioAssay (NCI).

The nature of assay [1]: NCI Yeast Anticancer Drug Screen. Data for the rad50 strain (AID 155).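 Note: 0% = growth of vehicle-only cultures of the same strain.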 Conditions: S. cerevisiae rad50 strain growth inhibition; at 50.0 µM; hits give high values. In outline:
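Growth of the mutant yeast was measured after compound exposure and referenced to vehicle-treated cultures.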

A short description of assay [2]: NCI Yeast Anticancer Drug Screen. Data for the mec2-1 strain (AID 157). As to conditions: S. cerevisiae mec2-1 strain, at 50.0 µM, hits give high values. In outline: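 Yeast mec2-1 mutant treated with compound. Readout: growth inhibition vs vehicle controls.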
Assay [3] in a line: NCI Yeast Anticancer Drug Screen. Data for the sgs1 mgt1 strain (AID 161).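 Note: 0% = growth of cultures given vehicle only.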 As to conditions: S. cerevisiae sgs1 mgt1 strain, at 50.0 µM, hits give high values. A digest of the protocol:
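Genetically altered yeast, compound exposure, growth inhibition relative to vehicle.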

Assay [4] in a line: NCI Yeast Anticancer Drug Screen. Data for the cln2 rad14 strain (AID 165).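 Note: 0% = growth equal to vehicle treated cultures.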 Conditions: S. cerevisiae cln2 rad14 strain, at 50.0 µM, hits give high values. In outline: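 cln2 rad14 yeast strain; compound exposure; growth inhibition read vs vehicle controls.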
Assay [5] can be described thus: NCI Yeast Anticancer Drug Screen. Data for the bub3 strain (AID 167). As to conditions: S. cerevisiae bub3 mutant strain, at 50.0 µM, hits give high values. A digest of the protocol:
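Whole-cell yeast assay. The mutant strain was incubated with compounds, and growth inhibition was determined by comparison with vehicle-treated cells.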

Assay [6] in a line: NCI Yeast Anticancer Drug Screen. Data for the mlh1 rad18 strain (AID 175). As to conditions: S. cerevisiae mlh1 rad18 strain growth inhibition; at 50.0 µM; hits give high values. A digest of the protocol:
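Yeast w/ defined DNA-repair lesions; compound exposure; growth vs vehicle controls → % inhibition.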

The panel holds about 79,000 compounds, 15% with a hit somewhere; the sample as a whole holds those more often. Unmarked numbers belong to inactive results. Calls of active or inactive are those of the source. Cut-off read from the data, not from the text of the source: active = growth inhibition above about 70%; inactive = the rest.

For the molecule `Cn1c(=O)c2c(nc(NCCO)n2Cc2ccccc2)n(C)c1=O`, the growth inhibition in assay [1] is 20.1%; in assay [2], 9.95%; in assay [3], 7.2%; in assay [4] it was 18.3%; in assay [5] it was 8.45%; in assay [6], 31.2%.

For `CCOc1ccc(NC(=S)NC=C(C(N)=O)C(N)=O)cc1`, the growth inhibition in assay [1] is -47.3%; in assay [2] it was -41.3%; in assay [3], -10.7%; in assay [4], 19.2%; in assay [5], 3.9%; in assay [6] it was -22.6%.

Turning to `O=S(=O)(Nc1ccc(NS(=O)(=O)c2ccccc2)nc1)c1ccccc1`, the growth inhibition in assay [1] was 13.8%; in assay [2], -0.55%; in assay [3], 32.1%; in assay [4], -19.9%; in assay [5], 5.3%; in assay [6] it was -0.75%.

Consider `O=C(Oc1ccc2c(c1)CCN2C(=O)c1cc2c(cc1[N+](=O)[O-])OCO2)c1ccc2c(c1)OCO2`, for which the growth inhibition in assay [1] was 17.4%; in assay [2], 7.2%; in assay [3], -2.3%; in assay [4], 5.7%; in assay [5] it was -4.8%; in assay [6] it was 11.2%.

In the case of `Cc1cc(N(CCC#N)CCC#N)ccc1/C(N=Nc1ccc([N+](=O)[O-])cc1)=N\NC(=O)c1cc(Cl)ccc1O`, the growth inhibition is 18.9% in assay [1]; 8.8% in assay [2]; -5% in assay [3]; 6.85% in assay [4]; -26.4% in assay [5]; 9.1% in assay [6].

Regarding `COc1ccc(C(=O)C/C(=N\N(C(=O)c2ccc(OC)cc2)c2ccccc2)c2ccc(OC)cc2)cc1`, the growth inhibition in assay [1] is 13.6%; in assay [2], -24.8%; in assay [3], 9.9%; in assay [4], -21.1%; in assay [5] it was -9.85%; in assay [6] it was 6.5%.

Turning to `CC(=O)Nc1c(Nc2ccc3c(=O)[nH]ccc3c2C)cc[nH]c1=O`, the growth inhibition in assay [1] is 22.1%; in assay [2], 13.7%; in assay [3] it was 17.1%; in assay [4], 14.5%; in assay [5] it was 10.4%; in assay [6] it was 27.5%.

Turning to `CSC(=S)n1nc(-c2ccccc2)c(N=Nc2ccccc2[N+](=O)[O-])c1-c1ccccc1`, the growth inhibition is 31.6% in assay [1]; 12.5% in assay [2]; 20.2% in assay [3]; -30.9% in assay [4]; 18.6% in assay [5]; 29.9% in assay [6].

In the case of `Cc1c(O)c2c(c(O)c1Cc1ccc(C#N)cc1)C(=O)c1ccccc1C2=O`, the growth inhibition is -4.5% in assay [1]; 31.4% in assay [2]; 17.9% in assay [3]; -4.25% in assay [4]; -1.95% in assay [5]; -0.9% in assay [6].

In the case of `c1ccc(-c2cccc(-c3cccc(-c4ccccc4)c3)c2)cc1`, the growth inhibition in assay [1] was 18.1%; in assay [2], 0.6%; in assay [3], 7.5%; in assay [4], -47.9%; in assay [5], 16.8%; in assay [6] it was -6.65%.

For the molecule `Nc1ccccc1SC1CC(=O)N(c2ccc(Oc3ccc(Cl)cc3)cc2)C1=O` (stereo unspecified), the growth inhibition in assay [1] was 25.6%; in assay [2] it was 12.2%; in assay [3], 13.8%; in assay [4], -12.2%; in assay [5] it was -0.15%; in assay [6] it was 2.55%.

For `CC(=O)C(N)=NCc1ccccc1`, the growth inhibition is 10.2% in assay [1]; 2.7% in assay [2]; -10.7% in assay [3]; 4.6% in assay [4]; 25.8% in assay [5]; 10.8% in assay [6].

For `COC(=O)/C=C(/N)CC(=O)OC`, the growth inhibition was 16.9% in assay [1]; -25.4% in assay [2]; -8.35% in assay [3]; 10.9% in assay [4]; -15.9% in assay [5]; 1.75% in assay [6].

Turning to `O=[N+]([O-])c1cccc(Cc2nc3ccccc3nc2-c2ccccc2)c1`, the growth inhibition was 34.9% in assay [1]; 18.2% in assay [2]; 13.7% in assay [3]; 4.1% in assay [4]; 48.6% in assay [5]; 37.7% in assay [6].

As for `NC(=O)N/N=C/C(Cc1ccccc1)=N/OCc1ccccc1`, the growth inhibition in assay [1] was -6.9%; in assay [2], -1.8%; in assay [3], -0.45%; in assay [4], -17.6%; in assay [5], 16.4%; in assay [6], -1.75%.

As for `CC(=O)OCC(C)Cc1ccc(C(C)(C)C)cc1` (stereo unspecified), the growth inhibition was 3% in assay [1]; 0.3% in assay [2]; 0.7% in assay [3]; -4% in assay [4]; 9.6% in assay [5]; -2.4% in assay [6].

As for `CCCCNC(=O)C1CCC(CC2CCCCC2)CC1` (stereo unspecified), the growth inhibition is 22.8% in assay [1]; 28.7% in assay [2]; 12.5% in assay [3]; -3.3% in assay [4]; 18.4% in assay [5]; 10.6% in assay [6].

Consider `COc1cc(NC=O)c2c(c1)SCC(=O)N2`, for which the growth inhibition in assay [1] was -1.75%; in assay [2] it was -52.5%; in assay [3] it was -8.75%; in assay [4], 6.7%; in assay [5], 6.2%; in assay [6], -6.6%.

Take `CCCCC[CH2][Sn]([CH2]CCCCC)([CH2]CCCCC)[NH]S(=O)(=O)c1ccc(C)cc1`: the growth inhibition in assay [1] was 99.3% (active); in assay [2], 99.6% (active); in assay [3], 99.5% (active); in assay [4], 99% (active); in assay [5], 99.2% (active); in assay [6] it was 99.3% (active).

Consider `CC(=O)Oc1cccc(O)c1`, for which the growth inhibition was -1.55% in assay [1]; -3.65% in assay [2]; -15.2% in assay [3]; -22.5% in assay [4]; -4.15% in assay [5]; 3% in assay [6].

For the molecule `CN1OC(CO)CC12C1CC3CC(C1)CC2C3` (stereo unspecified), the growth inhibition in assay [1] is -41%; in assay [2] it was -19.1%; in assay [3] it was -53.5%; in assay [4] it was -3.4%; in assay [5], -42.7%; in assay [6], -53.8%.
